Assay results as given in PubChem BioAssay AID1159580 (chemical genetic matrix, 2015).
“And” between values parts separate entries of the source, which are not always exact repeats. Identical values can stand only once. The campaign covered roughly 5,500 compounds. About 2,000 (36%) were called active. Inconclusive results (about 18%) are left out. Rule as the data show it: active = normalized growth mostly below about 0.91 (no sharp cut-off); inconclusive = no clear call, values can overlap the other calls; inactive = mostly above about 0.92. This is one part of the list.

Assay: chemical genetic growth profiling, strain panel (AID 1159580);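 also: tested at 20 µM; growth read once vehicle control cultures reached saturation at 30 °C; 1 = growth at the plate median or of vehicle wells; lower values mean less growth of the strain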
Conditions: growth OD

Measured: normalized growth

CN(C)CCC=C1c2ccccc2CCc2ccccc21
active: S. cerevisiae deletion strains, locus YNL209W, strain ssb2, stronger effect = lower value 0.897
inactive: S. cerevisiae deletion strains, locus YJR066W, strain TOR1, stronger effect = lower value 0.983 | S. cerevisiae deletion strains, locus YJR075W, strain HOC1, stronger effect = lower value 0.981 | S. cerevisiae deletion strains, locus YKL009W, strain mrt4, stronger effect = lower value 0.998 | S. cerevisiae deletion strains, locus YKL068W, stronger effect = lower value 0.998 | S. cerevisiae deletion strains, locus YKL085W, strain MDH1 (second series), stronger effect = lower value 0.996 | S. cerevisiae deletion strains, locus YKL085W, strain MDH1, stronger effect = lower value 0.996 | S. cerevisiae deletion strains, locus YKL160W, strain elf1, stronger effect = lower value 1.01 | S. cerevisiae deletion strains, locus YKL190W, strain CNB1, stronger effect = lower value 1.01 | S. cerevisiae deletion strains, locus YKR001C, strain vps1, stronger effect = lower value 0.985 | S. cerevisiae deletion strains, locus YKR026C, strain gcn3, stronger effect = lower value 0.998 | S. cerevisiae deletion strains, locus YKR091W, strain srl3, stronger effect = lower value 0.964 | S. cerevisiae deletion strains, locus YLL001W, strain dnm1, stronger effect = lower value 1.02 | S. cerevisiae deletion strains, locus YLL026W, stronger effect = lower value 1 | S. cerevisiae deletion strains, locus YLL041C, strain sdh2, stronger effect = lower value 0.986 | S. cerevisiae deletion strains, locus YLR027C, strain aat2, stronger effect = lower value 0.997 | S. cerevisiae deletion strains, locus YLR039C, strain RIC1, stronger effect = lower value 1.05 | S. cerevisiae deletion strains, locus YLR058C, strain SHM2, stronger effect = lower value 1.01 | S. cerevisiae deletion strains, locus YLR102C, strain apc9, stronger effect = lower value 0.987 | S. cerevisiae deletion strains, locus YLR113W, strain HOG1, stronger effect = lower value 1.02 | S. cerevisiae deletion strains, locus YLR221C, strain rsa3, stronger effect = lower value 0.94 | S. cerevisiae deletion strains, locus YLR258W, strain gsy2, stronger effect = lower value 0.972 | S. cerevisiae deletion strains, locus YLR262C, strain YPT6 (second series), stronger effect = lower value 1.06 | S. cerevisiae deletion strains, locus YLR262C, strain YPT6, stronger effect = lower value 1.1 | S. cerevisiae deletion strains, locus YLR268W, strain sec22, stronger effect = lower value 0.998 | S. cerevisiae deletion strains, locus YLR320W, strain mms22, stronger effect = lower value 0.95 | S. cerevisiae deletion strains, locus YLR330W, strain CHS5, stronger effect = lower value 1.01 | S. cerevisiae deletion strains, locus YLR342W, strain FKS1 (second series), stronger effect = lower value 0.981 | S. cerevisiae deletion strains, locus YLR342W, strain FKS1, stronger effect = lower value 0.963 | S. cerevisiae deletion strains, locus YLR357W, strain rsc2, stronger effect = lower value 0.92 | S. cerevisiae deletion strains, locus YLR370C, strain arc18, stronger effect = lower value 0.956 | S. cerevisiae deletion strains, locus YLR371W, strain rom2, stronger effect = lower value 1 | S. cerevisiae deletion strains, locus YLR384C, strain iki3, stronger effect = lower value 0.988 | S. cerevisiae deletion strains, locus YLR418C, strain cdc73, stronger effect = lower value 0.985 | S. cerevisiae deletion strains, locus YML016C, strain PPZ1, stronger effect = lower value 1 | S. cerevisiae deletion strains, locus YML032C, strain rad52, stronger effect = lower value 0.993 | S. cerevisiae deletion strains, locus YML120C, strain ndi1, stronger effect = lower value 0.986 | S. cerevisiae deletion strains, locus YML124C, strain tub3, stronger effect = lower value 0.99 | S. cerevisiae deletion strains, locus YMR058W, strain fet3, stronger effect = lower value 0.979 | S. cerevisiae deletion strains, locus YMR078C, strain ctf18, stronger effect = lower value 1 | S. cerevisiae deletion strains, locus YMR125W, strain sto1, stronger effect = lower value 0.924 | S. cerevisiae deletion strains, locus YMR129W, stronger effect = lower value 0.971 | S. cerevisiae deletion strains, locus YMR205C, strain PFK2, stronger effect = lower value 0.995 | S. cerevisiae deletion strains, locus YMR223W, strain ubp8, stronger effect = lower value 1 | S. cerevisiae deletion strains, locus YMR231W, strain pep5, stronger effect = lower value 0.987 | S. cerevisiae deletion strains, locus YMR263W, strain SAP30, stronger effect = lower value 1.01 and 1.02 | S. cerevisiae deletion strains, locus YMR307W, strain GAS1, stronger effect = lower value 1.04 and 1.01 | S. cerevisiae deletion strains, locus YNL067W, strain RPL9B, stronger effect = lower value 1.01 | S. cerevisiae deletion strains, locus YNL071W, strain lat1, stronger effect = lower value 0.998 | S. cerevisiae deletion strains, locus YNL153C, strain GIM3, stronger effect = lower value 1 and 0.972 | S. cerevisiae deletion strains, locus YNL175C, strain NOP13, stronger effect = lower value 1.01 | S. cerevisiae deletion strains, locus YNL183C, strain NPR1, stronger effect = lower value 0.998 | S. cerevisiae deletion strains, locus YNL197C, strain WHI3, stronger effect = lower value 1.06 | S. cerevisiae deletion strains, locus YNL224C, strain SQS1, stronger effect = lower value 1.03 | S. cerevisiae deletion strains, locus YNL233W, strain BNI4, stronger effect = lower value 1.01 | S. cerevisiae deletion strains, locus YNL248C, strain rpa49, stronger effect = lower value 0.915 | S. cerevisiae deletion strains, locus YNL250W, strain rad50, stronger effect = lower value 0.995 | S. cerevisiae deletion strains, locus YNL271C, strain bni1, stronger effect = lower value 1 | S. cerevisiae deletion strains, locus YNL298W, strain CLA4, stronger effect = lower value 0.991 | S. cerevisiae deletion strains, locus YNL307C, strain MCK1, stronger effect = lower value 0.999 | S. cerevisiae deletion strains, locus YNL322C, strain KRE1 (second series), stronger effect = lower value 0.997 | S. cerevisiae deletion strains, locus YNL322C, strain KRE1, stronger effect = lower value 1.01 | S. cerevisiae deletion strains, locus YNR049C, strain mso1, stronger effect = lower value 0.974 | S. cerevisiae deletion strains, locus YNR052C, strain pop2, stronger effect = lower value 0.998 | S. cerevisiae deletion strains, locus YOL012C, strain htz1 1.09 | S. cerevisiae deletion strains, locus YOL147C, strain pex11, stronger effect = lower value 1 | S. cerevisiae deletion strains, locus YOR001W, strain rrp6, stronger effect = lower value 0.971 | S. cerevisiae deletion strains, locus YOR061W, strain CKA2, stronger effect = lower value 1.01 | S. cerevisiae deletion strains, locus YOR069W, strain VPS5, stronger effect = lower value 1.01 | S. cerevisiae deletion strains, locus YOR070C, strain gyp1, stronger effect = lower value 0.975 | S. cerevisiae deletion strains, locus YOR080W, strain dia2, stronger effect = lower value 0.987 | S. cerevisiae deletion strains, locus YOR083W, strain WHI5 (second series), stronger effect = lower value 1.08 | S. cerevisiae deletion strains, locus YOR083W, strain WHI5, stronger effect = lower value 0.975 | S. cerevisiae deletion strains, locus YOR106W, strain vam3, stronger effect = lower value 0.96 | S. cerevisiae deletion strains, locus YOR136W, strain idh2, stronger effect = lower value 0.984 | S. cerevisiae deletion strains, locus YOR144C, strain elg1, stronger effect = lower value 0.977 | S. cerevisiae deletion strains, locus YOR184W, strain ser1, stronger effect = lower value 0.991 | S. cerevisiae deletion strains, locus YOR231W, strain MKK1, stronger effect = lower value 1.05 | S. cerevisiae deletion strains, locus YOR265W, strain rbl2, stronger effect = lower value 0.98 | S. cerevisiae deletion strains, locus YOR270C, strain vph1, stronger effect = lower value 0.87 | S. cerevisiae deletion strains, locus YOR290C, strain snf2, stronger effect = lower value 0.938 | S. cerevisiae deletion strains, locus YOR316C, strain cot1, stronger effect = lower value 0.993 | S. cerevisiae deletion strains, locus YPL051W, strain arl3, stronger effect = lower value 0.957 | S. cerevisiae deletion strains, locus YPL078C, strain atp4, stronger effect = lower value 0.994 | S. cerevisiae deletion strains, locus YPL106C, strain sse1, stronger effect = lower value 0.987 | S. cerevisiae deletion strains, locus YPL240C, strain hsp82, stronger effect = lower value 0.991 | S. cerevisiae deletion strains, locus YPL256C, strain CLN2, stronger effect = lower value 1.06 | S. cerevisiae deletion strains, locus YPR119W, strain clb2, stronger effect = lower value 1 | S. cerevisiae deletion strains, locus YPR141C, strain kar3, stronger effect = lower value 1 | S. cerevisiae deletion strains, locus YPR163C, strain tif3, stronger effect = lower value 0.999 | S. cerevisiae deletion strains, locus YPR167C, strain met16, stronger effect = lower value 1 | S. cerevisiae deletion strains, strain wtn01, stronger effect = lower value 0.982 | S. cerevisiae strains, strain wild type, stronger effect = lower value 1.01
